The source made the active and inactive calls.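 How the source made its calls: active means inhibition above 20% together with a positive visual image hit; inconclusive means visual image hit but inhibition not above 20%; inactive means no visual image hit.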
Assay: inhibitors of TNFa-induced NFkB p65 translocation, primary screen, imaging, HUVEC, MLSMR starter and 10KST1 sets (AID 438);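 further: compound added about 3h40 before a 20 min TNFalpha stimulation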;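 on inhibition: signal is the nuclear over cytoplasmic p65 intensity ratio per well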
Conditions: HUVEC TNFa-induced p65 nuclear translocation; cell count: measured here: nuclei count (cytotoxicity indicator), at 2.08 µM; inhibition: at 2 µM, stronger effect = higher value, 0% TNFa-plus-vehicle, 100% no-TNFa wells

Structure (SMILES) | inhibition | cell count
CCCCCOc1ccccc1C(=O)NCCCC(=O)O | -4.8% (inactive) | 352
Cc1cc(=O)oc(C)c1C(=O)Nc1ccc2nsnc2c1 | -2% (inactive) | 517
CCOC(=O)NC1(C(F)(F)F)C(=O)NC(C)=C1C#N (stereo not given) | 3.7% (inactive) | 377
CCc1cc(=O)oc2cc(C)c(CN3CCCC3)c(O)c12 | -6.3% (inactive) | 666
Cc1cc(Nc2ccc3ccccc3c2)n2ncnc2n1 | -0.6% (inactive) | 503
O=c1c2c3c(sc2n2cnnc2n1C1CCCCC1)CCC3 | -3.6% (inactive) | 363
Cc1cccc(-n2ncc3c(NCCN4CCOCC4)ncnc32)c1 | -8.2% (inactive) | 596
CCCCOC(=O)CSC1=C(C#N)C(c2ccc3c(c2)OCO3)CC(=O)N1 (stereo not given) | -12.5% (inactive) | 650
COC(=O)CSCC(=O)Nc1cc2c(cc1C(C)=O)OCO2 | -6.3% (inactive) | 333
Cc1c(C)[n+](=O)c2c(n1[O-])CCC2 | -2% (inactive) | 529
CC1CCN(c2ncnc3c2cnn3Cc2ccc(Cl)cc2)CC1 | -8.1% (inactive) | 549
Cc1cc(=O)oc(C)c1C(=O)n1nc(C)c2c1C[C@@H]1[C@H]2C1(C)C | -3.8% (inactive) | 553
Cc1cc(=O)oc(C)c1C(=O)NC1CC(C)(C)NC(C)(C)C1 | -8.3% (inactive) | 688
O=C(Oc1oc(-c2ccco2)nc1C=Nc1ccccc1)c1ccco1 | 15% (inactive) | 504
Cn1c(=O)c2c(nc(NCCCO)n2Cc2cccc(C(F)(F)F)c2)n(C)c1=O | -11.8% (inactive) | 652

Source: PubChem BioAssay
